Assay results reported in PubChem BioAssay (NCATS).
Inconclusive results are not listed. Activity calls are given as the source filed them. Unless noted, the call rests on the fitted dose curve; in most records, active means well fitted curve in either direction with a large enough effect (not every such curve was filed as active); inconclusive means small, poorly fitted or top-dose-only effect, or another doubt; inactive means flat fitted curve, though single readings scatter.

How the values were obtained:
[1] = biological target: Lysosomal acid glucosylceramidase (Homo sapiens) (UniProt P04062); assay: Glucocerebrosidase-p2 (AID 348; in the data active means potency below about 10 µM; further: potency means the concentration at half of the fitted maximal effect); conditions: purified GBA, blue fluorogenic substrate, 40 min
Lysosomal acid glucosylceramidase (Homo sapiens), sequence (P04062 whole entry, looked up): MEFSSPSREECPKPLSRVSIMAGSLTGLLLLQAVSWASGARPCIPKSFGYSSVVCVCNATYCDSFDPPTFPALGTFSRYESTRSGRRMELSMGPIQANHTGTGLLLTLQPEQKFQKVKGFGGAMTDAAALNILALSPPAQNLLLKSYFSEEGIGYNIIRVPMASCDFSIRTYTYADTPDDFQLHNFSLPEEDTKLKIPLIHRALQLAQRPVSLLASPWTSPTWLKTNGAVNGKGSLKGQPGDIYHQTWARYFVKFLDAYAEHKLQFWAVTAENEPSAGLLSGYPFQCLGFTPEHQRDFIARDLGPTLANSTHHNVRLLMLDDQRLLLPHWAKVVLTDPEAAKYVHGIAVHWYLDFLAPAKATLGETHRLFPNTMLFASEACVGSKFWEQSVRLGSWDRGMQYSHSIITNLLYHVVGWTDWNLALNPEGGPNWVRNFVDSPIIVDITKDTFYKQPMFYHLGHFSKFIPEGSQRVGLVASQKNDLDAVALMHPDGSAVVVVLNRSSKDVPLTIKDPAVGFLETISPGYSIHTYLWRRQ
In short: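 Normal human glucocerebrosidase (0.2 nM) with blue fluorogenic substrate (80 uM final) in citrate/phosphate pH 5.9 with 10mM sodium taurocholate, 0.01% tween-20; 40 min RT, NaOH/glycine stop; fluorescence Ex 365/Em 440; AC50 from a titration from 0.6 nM upwards.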

[2] = AP1 Signaling Pathway (AID 357); conditions: ME-180 AP-1-bla reporter, EGF-induced, beta-lactamase ratio, 5 h; at 7.69 µM (top of the series) unless noted;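 further: ME-180 reporter cells stimulated with EGF at its EC50 level; on the % scale 0 is the no-effect control and ±100 the full control effect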
In short: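 Beta-lactamase reporter under AP-1 response element, ME-180 background. Stimulus: EC50 EGF. Compound exposure 5 h, 37 °C. Detection: CCF4, 2.5 h RT, 460/530 nm. Values: AC50 from titration.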

[3] = NFAT Signaling Pathway (AID 444); conditions: Jurkat NFAT-bla M1, carbachol, beta-lactamase ratio, 5 h; at 7.69 µM (top of the series) unless noted;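 further: carbachol stimulus at about its EC50 of 1 µM final; on the % scale 0 is the no-effect control and ±100 the full control effect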
In short: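 Jurkat cells carrying an NFAT-driven β-lactamase reporter and co-transfected muscarinic M1 receptor were treated with compound plus carbachol (1 uM final, an EC50 level) for 5 h at 37 °C. CCF4 loading followed for 1 h at RT; 460/530 nm ratio gave %activity.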

[4] = Stat Signaling Pathway (AID 446); conditions: ME-180 (cervical carcinoma) SIE beta-lactamase reporter, IL-6 stimulated, 5 h; at 7.69 µM (top of the series) unless noted;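 further: ME-180 cervical cancer cells given 40 pM IL-6 alongside compound; SIE-controlled beta-lactamase reporter measured as 460/530 nm FRET emission ratio; on the % scale 0 is the no-effect control and ±100 the full control effect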
In short: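 FRET read-out (405 nm excitation, 460/530 nm emission) of a beta-lactamase reporter under a STAT-inducible element in ME-180 cervical carcinoma cells. Cells with compound receive 40 pM IL-6 for 5 h. Values are normalised to AC90 stimulation and AC90 JAK-inhibitor controls.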

[5] = biological target: Glucocorticoid receptor (Homo sapiens) (UniProt P04150); assay: GR-GFP Redistribution (AID 450;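 active means compounds whose dose series gives a full or clear partial fitted curve of increased nuclear translocation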; further: potency means the concentration at half of the fitted maximal effect); conditions: U2OS GR-GFP nuclear translocation, laser cytometry, 2 h
Glucocorticoid receptor (Homo sapiens), sequence (P04150 whole entry, looked up, the tested form may be a part): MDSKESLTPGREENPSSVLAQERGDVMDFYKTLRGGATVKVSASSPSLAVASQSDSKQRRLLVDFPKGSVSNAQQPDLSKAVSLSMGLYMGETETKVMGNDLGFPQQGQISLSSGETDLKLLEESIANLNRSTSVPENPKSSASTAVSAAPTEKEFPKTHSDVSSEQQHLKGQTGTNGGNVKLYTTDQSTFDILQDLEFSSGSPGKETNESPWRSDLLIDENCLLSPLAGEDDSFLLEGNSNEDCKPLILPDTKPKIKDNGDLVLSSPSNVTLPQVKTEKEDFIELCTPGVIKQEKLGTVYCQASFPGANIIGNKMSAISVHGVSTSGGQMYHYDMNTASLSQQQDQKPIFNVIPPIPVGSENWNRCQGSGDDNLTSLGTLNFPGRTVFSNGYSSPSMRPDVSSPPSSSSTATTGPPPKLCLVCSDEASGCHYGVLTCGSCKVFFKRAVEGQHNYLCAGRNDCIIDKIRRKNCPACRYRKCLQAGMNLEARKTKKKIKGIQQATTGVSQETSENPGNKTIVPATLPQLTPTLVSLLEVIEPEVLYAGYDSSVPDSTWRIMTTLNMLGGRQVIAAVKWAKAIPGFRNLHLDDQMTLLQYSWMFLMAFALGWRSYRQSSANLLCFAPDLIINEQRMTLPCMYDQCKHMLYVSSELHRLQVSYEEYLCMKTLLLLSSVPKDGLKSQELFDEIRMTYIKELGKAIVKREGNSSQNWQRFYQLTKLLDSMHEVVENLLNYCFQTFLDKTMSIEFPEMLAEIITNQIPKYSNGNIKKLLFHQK

[6] = biological target: Glucocorticoid receptor (Homo sapiens) (UniProt P04150); assay: GR-EFC Redistribution (AID 451; calls by dose curve; further: potency means the concentration at half of the fitted maximal effect); conditions: CHO-K1 GR-EFC translocation, beta-gal luminescence, 2 h
In short: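 CHO-K1 cells stably expressing nuclear-localized β-gal enzyme acceptor and GR fused C-terminally to the enzyme donor fragment; ligand-driven nuclear translocation restores β-gal by complementation. Compounds titrated up to 46 uM final, 2 h at 37 °C; luminescence read.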

[7] = biological target: Mitogen-activated protein kinase 10 (Mus musculus) (UniProt Q61831); assay: JNK3 AlphaScreen Assay (AID 530); conditions: JNK3 lysate, c-Jun phosphorylation; series mostly up to 11.4 µM;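 further: kinase came from lysate of stimulated human HepG2 cells; signal reports phosphorylation of biotinylated GST-cJun 1-79 at Ser73 with 10 µM ATP; on the % scale 0 is the no-effect control and ±100 the full control effect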
In short: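 Biotinylated GST-cJun(1-79) served as substrate for JNK3 in HepG2 lysates stimulated with IL-1beta and TNF-alpha. ATP was 10 uM final, pH 7.6. Ser73 phosphorylation was quantified by AlphaScreen (680 nm excitation).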

[8] = biological target: 3',5'-cyclic-AMP phosphodiesterase 4B (Homo sapiens) (UniProt Q07343); assay: qHTS Assay for Inhibitors of PDE-IV (AID 607; active means well fitted activation curve with a large enough effect in the main read-out, with a control signal flat, not every such curve was filed as active; further: % of control where 0% means no effect); conditions: HEK293 ACTOne CNG channel cells, membrane potential fluorescence; series mostly up to 22.9 µM
3',5'-cyclic-AMP phosphodiesterase 4B (Homo sapiens), sequence (Q07343 whole entry, looked up): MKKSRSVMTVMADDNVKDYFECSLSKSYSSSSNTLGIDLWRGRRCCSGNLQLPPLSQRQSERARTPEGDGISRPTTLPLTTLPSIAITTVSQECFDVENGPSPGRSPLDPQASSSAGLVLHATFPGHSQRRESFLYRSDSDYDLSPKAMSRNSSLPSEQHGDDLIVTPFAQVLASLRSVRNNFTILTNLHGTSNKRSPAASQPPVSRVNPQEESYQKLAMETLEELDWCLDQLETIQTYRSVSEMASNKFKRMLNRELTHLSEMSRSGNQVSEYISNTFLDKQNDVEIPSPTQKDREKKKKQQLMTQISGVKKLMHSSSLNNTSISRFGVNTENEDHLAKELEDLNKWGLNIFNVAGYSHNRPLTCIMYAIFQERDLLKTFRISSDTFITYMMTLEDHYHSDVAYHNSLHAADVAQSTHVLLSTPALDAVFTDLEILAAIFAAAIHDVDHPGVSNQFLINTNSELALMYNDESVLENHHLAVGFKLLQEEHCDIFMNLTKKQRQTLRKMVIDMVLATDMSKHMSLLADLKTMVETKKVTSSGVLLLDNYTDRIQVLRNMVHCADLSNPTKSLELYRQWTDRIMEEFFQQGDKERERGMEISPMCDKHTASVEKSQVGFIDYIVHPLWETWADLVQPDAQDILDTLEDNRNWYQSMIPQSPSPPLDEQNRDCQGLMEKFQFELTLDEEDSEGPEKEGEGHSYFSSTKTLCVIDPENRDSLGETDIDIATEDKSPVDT
In short: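 Cell-based read-out of cAMP via a modified cyclic nucleotide-gated channel and membrane potential dye (535/590 nm) in HEK293 cells expressing PDE4 endogenously. Compounds tested up to 22.9 uM final; 100 uM RO 20-1724 reference.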

NNC(=O)CS(=O)(=O)Nc1ncccn1
inactive: Potency [1] > 11.4 µM | activity change, negative = inhibition [2] -0.0437% | activity change, negative = inhibition [3] 3.94% | activity, negative = inhibition [4] -3.75% | Potency [5] > 46 µM | Potency [6] > 9.22 µM | Potency [7] | Potency [8]

c1ccc(CN2COc3c(ccc4c5c(ccc34)CN(Cc3ccccc3)CO5)C2)cc1
inactive: Potency [1] > 11.4 µM | activity change, negative = inhibition [2] -0.336% | activity change, negative = inhibition [3] 7.9% | activity, negative = inhibition [4] 8.56% | Potency [5] > 46 µM | Potency [6] > 9.22 µM | Potency [7] | Potency [8]

C[C@H](NCCN(C)C)[C@@H]1CCC2C3CCc4cc(O)ccc4[C@H]3CCC21C (stereo not given in full)
inactive: Potency [1] > 11.4 µM | activity change, negative = inhibition [2] 3.21% | activity change, negative = inhibition [3] -1% | activity, negative = inhibition [4] -5.94% | Potency [5] > 46 µM | Potency [6] > 9.22 µM | Potency [7] | Potency [8]

O=C(O)CNC(=O)[C@H]1NC(C(F)(F)F)(C(F)(F)F)OC1(C(F)(F)F)C(F)(F)F
inactive: Potency [1] > 11.4 µM | activity change, negative = inhibition [2] -4.91% | activity change, negative = inhibition [3] 10.9% | activity, negative = inhibition [4] -14.7% | Potency [5] > 46 µM | Potency [6] > 9.22 µM | Potency [7] | Potency [8]

NC1=N[C@H](c2ccc(Cl)cc2)N(c2ccc(S(N)(=O)=O)cc2)C(N)=N1
inactive: Potency [1] > 11.4 µM | activity change, negative = inhibition [2] -2.15% | activity change, negative = inhibition [3] -10.1% | activity, negative = inhibition [4] -0.371% | Potency [5] > 46 µM | Potency [6] > 9.22 µM | Potency [7] | Potency [8]

NC(N)=N[C@H](CC(=O)O)c1ccccc1
inactive: Potency [1] > 11.4 µM | activity change, negative = inhibition [2] 5.91% | activity change, negative = inhibition [3] 1.32% | activity, negative = inhibition [4] 3.35% | Potency [5] > 46 µM | Potency [6] > 9.22 µM | Potency [7] | Potency [8]

COc1cccc(CSCC(=O)O)c1
inactive: Potency [1] > 11.4 µM | activity change, negative = inhibition [2] -5.92% | activity change, negative = inhibition [3] 6.63% | activity, negative = inhibition [4] 6.95% | Potency [5] > 46 µM | Potency [6] > 9.22 µM | Potency [7] | Potency [8]

N[C@@H](CNO)C(=O)O
inactive: Potency [1] > 11.4 µM | activity change, negative = inhibition [2] 7.51% | activity change, negative = inhibition [3] 0.975% | activity, negative = inhibition [4] -9.2% | Potency [5] > 46 µM | Potency [6] > 9.22 µM | Potency [7] | Potency [8]

Cc1cc(Cl)ccc1OCC(=O)Oc1c(Cl)c(Cl)c(Cl)c(Cl)c1Cl
inactive: Potency [1] > 11.4 µM | activity change, negative = inhibition [2] 0.808% | activity change, negative = inhibition [3] -13.6% | activity, negative = inhibition [4] -0.45% | Potency [5] > 46 µM | Potency [6] > 9.22 µM | Potency [7] | Potency [8]

COc1cc(C(=O)O)c([N+](=O)[O-])c(OC)c1OC
inactive: Potency [1] > 11.4 µM | activity change, negative = inhibition [2] 4.41% | activity change, negative = inhibition [3] 3.25% | activity, negative = inhibition [4] 0.596% | Potency [5] > 46 µM | Potency [6] > 9.22 µM | Potency [7] | Potency [8]

O=C(O)/C(Cc1ccc([N+](=O)[O-])cc1)=N/O
inactive: Potency [1] > 11.4 µM | activity change, negative = inhibition [2] 3.45% | activity change, negative = inhibition [3] -0.295% | activity, negative = inhibition [4] 7.71% | Potency [5] > 46 µM | Potency [6] > 9.22 µM | Potency [7] | Potency [8]

NC(=O)C/C=C\CC(N)=O
inactive: Potency [1] > 11.4 µM | activity change, negative = inhibition [2] 1.15% | activity change, negative = inhibition [3] 10.3% | activity, negative = inhibition [4] -3.27% | Potency [5] > 46 µM | Potency [6] > 9.22 µM | Potency [7] | Potency [8]

C=CCSc1nc2c(N)ncnc2n1[C@@H]1O[C@H](CO)[C@@H](O)[C@@H]1O
inactive: Potency [1] > 11.4 µM | activity change, negative = inhibition [2] 4.59% | activity change, negative = inhibition [3] 2.7% | activity, negative = inhibition [4] -1.09% | Potency [5] > 46 µM | Potency [6] > 9.22 µM | Potency [7] | Potency [8]

Cc1ccc(CN2CCN(Cc3ccc(C)o3)[C@@H](C)C2)o1
inactive: Potency [1] > 11.4 µM | activity change, negative = inhibition [2] -2.23% | activity change, negative = inhibition [3] -7.45% | activity, negative = inhibition [4] 1.61% | Potency [5] > 46 µM | Potency [6] > 9.22 µM | Potency [7] | Potency [8]

O=[N+]([O-])c1ccc2c(c1)c(S(=O)(=O)O)cc1nonc12
inactive: Potency [1] > 11.4 µM | activity change, negative = inhibition [2] -3.17% | activity change, negative = inhibition [3] 6.23% | activity, negative = inhibition [4] 19.1% | Potency [5] > 46 µM | Potency [6] > 9.22 µM | Potency [7] | Potency [8]
